Here are results for eight compounds from ChEMBL document CHEMBL3988442, “University of Dundee, Small-Polar-MMV Screening Library” (2021).

Set-up in all cases: scale not given: direction of the effect not stated beside the values
Assay [1] concerns the target Protein translocase subunit SecA (Escherichia coli (strain K12)) (UniProt P10408). Description: Assay to Identify E. coli SecA ATPase Inhibitors. The format is functional. As to conditions: 30 µM.
In assay [2] the target is T1, Ubiquitin-activating enzyme e1, putative (Leishmania donovani (strain BPK282A1)) (UniProt E9BSI1).
T1 sequence (whole entry): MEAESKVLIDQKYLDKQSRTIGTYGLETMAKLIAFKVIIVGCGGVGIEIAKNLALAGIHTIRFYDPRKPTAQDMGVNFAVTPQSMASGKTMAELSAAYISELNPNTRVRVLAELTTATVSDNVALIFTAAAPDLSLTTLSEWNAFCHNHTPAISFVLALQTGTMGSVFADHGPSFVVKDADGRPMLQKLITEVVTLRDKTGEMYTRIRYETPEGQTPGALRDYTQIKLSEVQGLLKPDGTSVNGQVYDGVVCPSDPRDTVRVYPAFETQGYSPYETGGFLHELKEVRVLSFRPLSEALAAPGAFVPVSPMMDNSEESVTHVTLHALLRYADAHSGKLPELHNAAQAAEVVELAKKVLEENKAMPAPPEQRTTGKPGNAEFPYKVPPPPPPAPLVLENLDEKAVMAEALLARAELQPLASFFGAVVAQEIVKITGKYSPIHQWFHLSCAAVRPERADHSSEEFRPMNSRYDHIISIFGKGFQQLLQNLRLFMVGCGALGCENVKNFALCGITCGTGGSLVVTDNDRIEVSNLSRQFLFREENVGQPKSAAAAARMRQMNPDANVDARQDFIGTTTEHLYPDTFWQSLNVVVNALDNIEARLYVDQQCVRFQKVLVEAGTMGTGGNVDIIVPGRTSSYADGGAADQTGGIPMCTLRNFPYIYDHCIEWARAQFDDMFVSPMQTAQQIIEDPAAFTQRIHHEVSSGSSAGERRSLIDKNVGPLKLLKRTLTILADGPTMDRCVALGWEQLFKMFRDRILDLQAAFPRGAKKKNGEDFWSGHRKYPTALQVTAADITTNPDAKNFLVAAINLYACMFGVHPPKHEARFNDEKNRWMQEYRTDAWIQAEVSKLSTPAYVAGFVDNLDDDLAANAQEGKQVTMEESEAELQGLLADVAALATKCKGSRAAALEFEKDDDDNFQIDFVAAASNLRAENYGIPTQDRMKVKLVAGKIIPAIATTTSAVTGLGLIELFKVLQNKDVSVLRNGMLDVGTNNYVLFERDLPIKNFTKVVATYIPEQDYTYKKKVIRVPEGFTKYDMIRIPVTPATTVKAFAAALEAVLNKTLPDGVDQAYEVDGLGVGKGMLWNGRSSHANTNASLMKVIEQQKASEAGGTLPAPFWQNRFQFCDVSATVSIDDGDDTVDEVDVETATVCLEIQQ
Put plainly: Leishmania donovani Ubiquitin Activating Enzyme (LdE1). The format is functional. To be noted: 30 µM.

The target in assay [3] is AMP-activated protein kinase, AMPK (Homo sapiens) (UniProt P54646+O43741+P54619+Q9UGJ0+Q9Y478+Q13131+Q9UGI9). Put plainly: AMP-dependent Kinase enzyme assay. An in vitro enzyme assay that detects ADP turnover that is directly proportional to AMPK activity. This uses naive AMPK that is activated during the assay with MK-8722. The format is functional. As to conditions: 30 µM.

Assay [4] has as its target Sialic acid-binding Ig-like lectin 9 (Homo sapiens) (UniProt Q9Y336). Description: Hs-Siglec9 ALPHAscreen SOP 20170721. To be noted: 10 µM.
The next assay deals with Trypanosoma cruzi. Description: Trypanosoma cruzi phosphomannomutase and mannose-1-phosphate guanylyltransferase assay. The format is functional. To be noted: 10 µM.
Assay [5] deals with T2, Arginase-2, mitochondrial (Homo sapiens) (UniProt P78540).
T2 sequence (whole entry): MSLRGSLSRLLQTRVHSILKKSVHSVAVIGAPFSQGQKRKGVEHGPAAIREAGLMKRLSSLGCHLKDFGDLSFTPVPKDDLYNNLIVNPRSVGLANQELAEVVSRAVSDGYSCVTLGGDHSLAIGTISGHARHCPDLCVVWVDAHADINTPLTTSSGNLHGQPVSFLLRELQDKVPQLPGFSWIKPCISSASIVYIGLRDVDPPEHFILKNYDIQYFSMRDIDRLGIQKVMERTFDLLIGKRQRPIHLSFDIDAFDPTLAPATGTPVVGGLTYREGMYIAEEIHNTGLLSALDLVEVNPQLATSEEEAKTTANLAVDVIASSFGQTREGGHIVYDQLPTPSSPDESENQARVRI
Description: in vitro enzyme assay to detect the production of urea directly proportional to the activity of Arginase II. Further: in the data most compounds retested in dose-response had high values. Format: functional. To be noted: 33.3 µM.

Assay [6] has as its target T3, Proteasome subunit beta (Trypanosoma cruzi) (UniProt O96673).
T3 sequence (whole entry): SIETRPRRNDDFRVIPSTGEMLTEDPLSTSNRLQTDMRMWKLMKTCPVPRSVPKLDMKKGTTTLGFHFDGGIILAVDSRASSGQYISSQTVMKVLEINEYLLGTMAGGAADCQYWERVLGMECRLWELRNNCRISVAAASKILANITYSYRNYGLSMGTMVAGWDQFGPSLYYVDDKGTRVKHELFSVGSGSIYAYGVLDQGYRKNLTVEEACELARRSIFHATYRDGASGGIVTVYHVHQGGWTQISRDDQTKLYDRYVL
Description: Trypanosoma cruzi proteasome chymotrypsin-like activity (TcProtChymo) assay. Further: in the data most compounds retested in dose-response had high values. As to conditions: 9.37 µM. The format is functional.

For the next assay, the species on record is Homo sapiens. Put plainly: To identify inhibition of the IFN signalling (Jak-Stat) pathway via expression of an eGFP reporter gene under the control of an IFN-stimulated response element (ISRE) containing MxA promoter. Format: functional. To be noted: 30 µM. (In general: A reporter such as luciferase makes a cellular process visible.)
Assay [7] has as its target T4, Tyrosyl-tRNA synthetase, putative (Trypanosoma cruzi (strain CL Brener)) (UniProt Q4DSP6).
T4 sequence (whole entry): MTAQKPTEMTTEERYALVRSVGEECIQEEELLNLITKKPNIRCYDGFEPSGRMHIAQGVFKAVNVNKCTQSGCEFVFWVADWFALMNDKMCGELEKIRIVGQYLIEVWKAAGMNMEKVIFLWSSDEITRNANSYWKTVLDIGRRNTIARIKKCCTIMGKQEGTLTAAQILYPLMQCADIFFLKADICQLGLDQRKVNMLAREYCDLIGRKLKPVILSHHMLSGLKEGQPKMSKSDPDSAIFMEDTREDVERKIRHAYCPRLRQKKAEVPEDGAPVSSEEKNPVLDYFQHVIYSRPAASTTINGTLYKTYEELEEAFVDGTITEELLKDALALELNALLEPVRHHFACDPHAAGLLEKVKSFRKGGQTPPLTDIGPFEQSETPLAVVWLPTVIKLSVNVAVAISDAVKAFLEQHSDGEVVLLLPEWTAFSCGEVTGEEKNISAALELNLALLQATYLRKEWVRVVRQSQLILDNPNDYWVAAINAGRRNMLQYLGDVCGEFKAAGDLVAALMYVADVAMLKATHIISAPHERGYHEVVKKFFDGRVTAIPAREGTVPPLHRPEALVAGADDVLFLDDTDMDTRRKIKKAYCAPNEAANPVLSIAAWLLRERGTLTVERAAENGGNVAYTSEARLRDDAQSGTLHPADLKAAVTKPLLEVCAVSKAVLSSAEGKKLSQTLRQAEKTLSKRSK
Description: Trypanosoma cruzi tyrosyl tRNA synthetase (TcYRS) _High Tyrosine SOP. Further: in the data most compounds retested in dose-response had high values. To be noted: 30 µM. Format: functional.

Assay [8] has as its target T4, Tyrosyl-tRNA synthetase, putative (Trypanosoma cruzi (strain CL Brener)). Put plainly: Trypanosoma cruzi tyrosyl tRNA synthetase (TcYRS) SOP. As to conditions: 30 µM. Format: functional.
Assay [9] has as its target Chromo domain-containing protein 1 (Saccharomyces cerevisiae (strain ATCC 204508 / S288c) (Baker's yeast)) (UniProt P32657). Description: ScCHD-1 Enzyme Inhibition Assay. Further: in the data most compounds retested in dose-response had high values. As to conditions: 30 µM. Format: functional.

For some of these results: Results with a measured potency or affinity are listed apart.

Chain of Chromo domain-containing protein 1 (Saccharomyces cerevisiae (strain ATCC 204508 / S288c) (Baker's yeast)) (P32657 whole entry, the tested form may be a part): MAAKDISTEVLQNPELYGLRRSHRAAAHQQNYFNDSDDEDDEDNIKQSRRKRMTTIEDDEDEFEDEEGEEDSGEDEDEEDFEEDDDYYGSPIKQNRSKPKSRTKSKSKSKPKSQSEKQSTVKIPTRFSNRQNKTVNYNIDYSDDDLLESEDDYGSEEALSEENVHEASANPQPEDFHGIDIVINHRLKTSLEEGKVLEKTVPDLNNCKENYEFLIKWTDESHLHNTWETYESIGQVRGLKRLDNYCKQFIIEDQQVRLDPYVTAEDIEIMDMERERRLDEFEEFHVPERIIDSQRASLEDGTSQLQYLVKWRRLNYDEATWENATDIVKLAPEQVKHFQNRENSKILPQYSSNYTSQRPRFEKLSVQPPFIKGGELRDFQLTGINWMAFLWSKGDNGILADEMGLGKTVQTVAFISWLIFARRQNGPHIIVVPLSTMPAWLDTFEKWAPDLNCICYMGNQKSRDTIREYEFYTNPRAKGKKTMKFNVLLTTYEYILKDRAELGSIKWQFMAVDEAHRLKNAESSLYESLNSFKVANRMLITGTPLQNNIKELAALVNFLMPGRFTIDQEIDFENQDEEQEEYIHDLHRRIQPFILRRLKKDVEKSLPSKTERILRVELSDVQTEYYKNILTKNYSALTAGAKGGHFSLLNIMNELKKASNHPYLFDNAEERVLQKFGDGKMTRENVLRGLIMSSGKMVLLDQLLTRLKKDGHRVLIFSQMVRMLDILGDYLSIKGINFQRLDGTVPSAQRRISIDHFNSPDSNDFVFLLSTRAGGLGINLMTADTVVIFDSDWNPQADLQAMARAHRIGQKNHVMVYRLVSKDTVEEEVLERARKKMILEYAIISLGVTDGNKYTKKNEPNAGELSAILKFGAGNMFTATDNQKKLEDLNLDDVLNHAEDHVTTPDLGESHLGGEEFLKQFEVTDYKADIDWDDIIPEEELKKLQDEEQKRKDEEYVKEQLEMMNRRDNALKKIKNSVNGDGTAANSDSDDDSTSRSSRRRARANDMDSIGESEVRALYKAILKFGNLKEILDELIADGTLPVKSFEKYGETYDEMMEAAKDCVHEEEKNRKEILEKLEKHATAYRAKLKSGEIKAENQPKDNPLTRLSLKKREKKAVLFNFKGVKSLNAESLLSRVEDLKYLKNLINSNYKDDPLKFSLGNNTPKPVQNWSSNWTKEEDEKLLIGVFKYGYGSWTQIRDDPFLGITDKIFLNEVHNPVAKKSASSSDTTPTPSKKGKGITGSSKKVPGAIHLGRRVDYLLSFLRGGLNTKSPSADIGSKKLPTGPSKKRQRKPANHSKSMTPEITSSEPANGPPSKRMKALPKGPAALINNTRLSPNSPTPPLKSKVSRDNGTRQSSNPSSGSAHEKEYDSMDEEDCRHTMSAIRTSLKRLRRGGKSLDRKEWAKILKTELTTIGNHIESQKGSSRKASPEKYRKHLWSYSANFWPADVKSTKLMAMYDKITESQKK
Chain of Sialic acid-binding Ig-like lectin 9 (Homo sapiens) (Q9Y336 whole entry): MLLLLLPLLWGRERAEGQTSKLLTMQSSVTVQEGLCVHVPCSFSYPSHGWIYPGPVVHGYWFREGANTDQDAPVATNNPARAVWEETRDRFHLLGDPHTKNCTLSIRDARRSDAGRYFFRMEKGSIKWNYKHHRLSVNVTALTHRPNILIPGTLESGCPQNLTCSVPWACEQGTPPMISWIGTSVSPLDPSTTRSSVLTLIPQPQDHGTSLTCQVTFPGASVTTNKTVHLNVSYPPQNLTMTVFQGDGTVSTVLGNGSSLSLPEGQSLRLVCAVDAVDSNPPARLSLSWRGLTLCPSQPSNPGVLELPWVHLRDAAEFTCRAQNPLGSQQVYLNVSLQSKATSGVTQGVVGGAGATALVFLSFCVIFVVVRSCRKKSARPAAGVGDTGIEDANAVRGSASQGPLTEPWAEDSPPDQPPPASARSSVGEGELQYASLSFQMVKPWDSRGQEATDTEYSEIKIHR
Chain of Protein translocase subunit SecA (Escherichia coli (strain K12)) (P10408 whole entry): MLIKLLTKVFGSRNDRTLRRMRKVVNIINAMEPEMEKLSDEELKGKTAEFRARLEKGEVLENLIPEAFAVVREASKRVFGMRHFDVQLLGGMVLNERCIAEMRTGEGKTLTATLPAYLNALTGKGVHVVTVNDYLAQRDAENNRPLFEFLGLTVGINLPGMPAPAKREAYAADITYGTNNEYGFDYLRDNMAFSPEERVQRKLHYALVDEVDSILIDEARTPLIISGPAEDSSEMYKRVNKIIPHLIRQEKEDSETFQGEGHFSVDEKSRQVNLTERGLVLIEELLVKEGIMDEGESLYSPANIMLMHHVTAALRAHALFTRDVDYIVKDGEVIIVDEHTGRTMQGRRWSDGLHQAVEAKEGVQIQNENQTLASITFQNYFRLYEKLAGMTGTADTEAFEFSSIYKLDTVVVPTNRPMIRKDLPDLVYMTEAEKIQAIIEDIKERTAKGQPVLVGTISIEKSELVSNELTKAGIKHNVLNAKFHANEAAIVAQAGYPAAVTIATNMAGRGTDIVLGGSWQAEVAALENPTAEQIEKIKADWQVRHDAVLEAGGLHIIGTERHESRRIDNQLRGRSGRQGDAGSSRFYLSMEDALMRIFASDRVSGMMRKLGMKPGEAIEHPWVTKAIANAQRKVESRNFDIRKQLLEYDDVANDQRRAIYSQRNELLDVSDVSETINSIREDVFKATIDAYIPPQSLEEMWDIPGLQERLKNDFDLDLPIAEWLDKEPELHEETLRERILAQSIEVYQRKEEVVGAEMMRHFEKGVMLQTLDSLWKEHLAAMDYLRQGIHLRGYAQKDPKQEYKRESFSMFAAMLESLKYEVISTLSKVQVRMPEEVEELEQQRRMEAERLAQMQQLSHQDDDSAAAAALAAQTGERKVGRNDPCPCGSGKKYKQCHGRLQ

Regarding `Cc1nc(O)c2nnn(C[C@H]3CCCN3C(=O)c3cccc(F)c3)c2n1`, the Percent Effect in [1] was -3.34%; in assay [2], -1.35%; in assay [3] it was 8.18%; in assay [4], 1.91%; with Trypanosoma cruzi it was -3.36%; in assay [5] it was -3.48%. Further, the Percent Effect in assay [6] was -0.936%; in the assay listed under Homo sapiens it was 9.46%; in [7], 2.15%; in assay [8], 1.3%; in assay [9] it was 7.79%.
Turning to `O=C(NCCn1ccnc1)NCC(c1ccco1)N1CCCCC1` (stereo not drawn), the Percent Effect in assay [1] is -3.12%; in assay [2] it was 2.6%; in assay [3] it was 4.65%; in assay [4] it was 2.57%; in the assay on Trypanosoma cruzi, -4.41%; in assay [5], 1.9%. For the same compound, the Percent Effect was 3.64% in assay [6]; 13.9% in the assay filed under Homo sapiens; 2.86% in assay [7]; 2.35% in assay [8]; -18.2% in assay [9].
Take `Cc1ccc(C)c(CNC(=O)NC(C)(C(=O)O)c2ccco2)c1` (stereo not drawn): the Percent Effect is -5.53% in [1]; 21.1% in assay [2]; -0.592% in assay [3]; 12.2% in assay [4]; 8.12% with Trypanosoma cruzi; -5.75% in assay [5]. The Percent Effect was 5.33% in assay [6]; 5.04% in the assay filed under Homo sapiens; 5.42% in [7]; 16.1% in assay [8]; -4.02% in assay [9].
For the compound `CCOc1ccnc(N2CCN(C(=O)c3cn[nH]c3CC)CC2)n1`, the Percent Effect is -3.25% in assay [1]; 15.2% in assay [2]; -3.34% in assay [3]; 7.76% in assay [4]; 0.472% in the assay on Trypanosoma cruzi; -0.38% in [5]. Further, the Percent Effect was -1.23% in assay [6]; 18.9% in the assay listed under Homo sapiens; 7.39% in [7]; 24.1% in [8]; -4.33% in [9].
`Cn1cc(C(=O)N2CC[C@@H]3[C@@H]2CCN3Cc2cccc(F)c2)cn1`: the Percent Effect is -5% in assay [1]; 8.11% in [2]; 1.6% in [3]; -0.0749% in assay [4]; 0.88% in the assay with Trypanosoma cruzi; 4.14% in assay [5]. Besides, the Percent Effect was 9.96% in assay [6]; -2.6% in the assay filed under Homo sapiens; 0% in [7]; 10.3% in assay [8]; 1.12% in assay [9].
`Cc1cccc(C)c1NC(=O)CCNC(=O)c1ccoc1`: the Percent Effect in assay [1] is -3.75%; in assay [2], 18.2%; in [3], 5.22%; in assay [4], -2.96%; in the assay on Trypanosoma cruzi, 1.27%; in assay [5] it was 0.21%. In addition, the Percent Effect in assay [6] was 20.3%; in the assay filed under Homo sapiens it was 16%; in [7], 10.5%; in [8], 14.1%; in [9], -8.58%.
As to `COc1ccc(CNC(=O)c2nn(C)c3c2CS(=O)(=O)CC3)cc1OC`, the Percent Effect was -1.94% in [1]; 6.67% in [2]; 4.43% in assay [3]; 3.41% in assay [4]; -2.16% with Trypanosoma cruzi; -11.8% in assay [5]. The Percent Effect is 14.8% in assay [6]; 5.39% in the assay filed under Homo sapiens; 3.17% in assay [7]; 17.9% in [8]; -9.43% in assay [9].
On to `Cc1cc(CC(=O)NCc2ccnc(OCC(F)(F)F)c2)no1`, for which the Percent Effect in assay [1] is -9.52%; in assay [2], -5.26%; in assay [3], 3.73%; in assay [4] it was -4.53%; in the assay with Trypanosoma cruzi, -6.2%; in assay [5] it was -0.766%. Also, the Percent Effect in [6] is 2.84%; in the assay listed under Homo sapiens, 30.8%; in assay [7], 0.49%; in assay [8] it was 0%; in [9], -5.08%.
